Compound activity as filed in PubChem.
MazF activator: MazEF (E. coli) toxin RNase activation; AID 504720; FAM/BHQ RNA-DNA oligo cleavage fluorescence, 5 h; P0AE70; activation, % at 20 µM; actives 0.32% (n = 350,000); in the data active = activation above about 50%
Target sequence (P0AE70 whole entry, looked up): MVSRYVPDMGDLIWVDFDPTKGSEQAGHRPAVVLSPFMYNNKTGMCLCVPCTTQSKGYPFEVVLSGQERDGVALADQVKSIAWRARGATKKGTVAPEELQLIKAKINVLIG
BoNT-F LC inh: inhibitors of Botulinum neurotoxin F light chain protease. inhibition, % at 10 µM. actives 0.22% (n = 360,000). Multiplex microsphere protease cleavage assay, flow cytometry. AID 588497; in the data active = inhibition above about 35%, passing the limit was not always enough; inconclusive = no clear call, values can overlap the other calls
Autofluor counter: counter-screen for toxin protease inhibitors: compound fluorescence; compound autofluorescence counterscreen, microsphere flow cytometry; hits give high values; fluorescence intensity (test concentration not listed); actives 3.1% (n = 360,000); in the data active = fluorescence intensity above about 16000; inconclusive = no clear call, values can overlap the other calls
Anthrax LF prot: inhibitors of Bacillus anthracis lethal factor protease; actives 0.12% (n = 360,000); multiplex microsphere protease cleavage assay, LF; P15917; AID 588501; inhibition, % at 10 µM
BoNT-A LC inh2: inhibitors of Botulinum neurotoxin A light chain protease; multiplex microsphere protease substrate cleavage, flow cytometry; inhibition, % at 10 µM; actives 0.17% (n = 360,000)
SSB-PriA inh: inhibitors of Klebsiella pneumoniae PriA binding to SSB C-terminal tail | AlphaScreen SSBct-PriA binding, biotinylated peptide | inhibition, % at 33 µM | actives 0.6% (n = 430,000) | AID 1272365; in the data active = inhibition mostly above about 37%, no sharp cut-off; inactive = mostly below about 20%
Each line names hits and unclear results; the compound was inactive in the other large screens. An excerpt weighted towards active compounds, which were near 3.3% of everything screened. Cut-off read from the data, not from the text of the source, unless noted: active = inhibition above about 30%; inconclusive = no clear call, values can overlap the other calls; inactive = below that.

O=C(CN1CCN(Cc2ccccc2)CC1)NCC1COc2ccccc2O1 (configuration not stated)	Autofluor counter 23257
Cc1ccc(S(=O)(=O)N(C)c2ccc(C(=O)N(C)Cc3nc4ccccc4c(=O)[nH]3)cc2)cc1	none
O=C(OCc1ccccc1Cl)c1ccccc1C(=O)c1ccccc1	Autofluor counter 22408
CCc1ccc(C(O)c2ncc(-c3cccc(C(F)(F)F)c3)[nH]2)cc1 (configuration not stated)	none (no result: MazF activator, SSB-PriA inh)
CCCOc1ccc(-c2csc(NC(=O)c3ccc(OC)c(OC)c3)n2)cc1	none (no result: MazF activator, BoNT-F LC inh, Autofluor counter, Anthrax LF prot, BoNT-A LC inh2)
Cc1ccc(Oc2coc3cc(OC(=O)c4cccs4)ccc3c2=O)cc1	Autofluor counter 16461
COc1ccc(CCN2C(=O)c3cccc4cccc(c34)C2=O)cc1OC	Autofluor counter 17334
CCCCNC(=O)CCC(=O)Nc1ncc(-c2ccc(C)cc2)n1C	Autofluor counter 20268, BoNT-A LC inh2 inconclusive
O=S(=O)(Nc1ccccn1)c1ccc(Cl)cc1	Autofluor counter 23792
Cc1c(Br)c([N+](=O)[O-])nn1C(C)C(=O)NCc1ccco1 (configuration not stated)	none
CC1CCCCN1C(=O)/C(=C\c1ccccc1)c1ccccc1 (configuration not stated)	Autofluor counter 21700
CCCCN1CC[C@@H]2C=CC[C@H](C(=O)OC)[C@@H]2C1=O	MazF activator 79.7
COc1ccccc1C1(CNC(=O)c2c(-c3ccccc3Cl)noc2C)CCOCC1	none (no result: MazF activator, BoNT-F LC inh, Autofluor counter, Anthrax LF prot, BoNT-A LC inh2)
Cc1ccc(N2CC(C(N)=O)CC2=O)cc1C (configuration not stated)	none
CN1CCN(C(CNC(=O)COc2ccccc2F)c2ccc3c(c2)CCN3C)CC1 (configuration not stated)	none (no result: MazF activator, BoNT-F LC inh, Autofluor counter, Anthrax LF prot, BoNT-A LC inh2)
O=C(CCC1COc2ccccc2O1)Nc1cccnc1 (configuration not stated)	Autofluor counter 23308
CCc1nnc(NC(=O)C2CC(=O)N(c3ccc(C)cc3)C2)s1 (configuration not stated)	none
COc1cccc(CSc2nc(CC(=O)N3CCc4ccccc43)cc(=O)[nH]2)c1	none (no result: MazF activator, BoNT-F LC inh, Autofluor counter, Anthrax LF prot, BoNT-A LC inh2)
CC1CCN(C(=O)CSCC(=O)Nc2nc(-c3ccccc3)c(-c3ccccc3)s2)CC1	none (no result: MazF activator, BoNT-F LC inh, Autofluor counter, Anthrax LF prot, BoNT-A LC inh2)
Cc1ccc(NC(=O)CSc2nnc(CCNC(=O)OC(C)(C)C)o2)c(C)c1	none
Cc1c(C(=O)N2CCN(c3ccccn3)CC2)oc2ccccc12	Autofluor counter 22383
CCn1c(C2CCN(C(=O)c3cnn(-c4ccccc4)n3)CC2)nn(CCOC)c1=O	none (no result: MazF activator, BoNT-F LC inh, Autofluor counter, Anthrax LF prot, BoNT-A LC inh2)
CN(Cc1nc2ccccc2c(=O)[nH]1)C(=O)c1ccc(S(=O)(=O)N(C)C)cc1	Autofluor counter 20390
Cn1c(-c2ccc3c(c2)OCO3)cnc1NCc1cccc(Cl)c1	none
Cc1ccsc1C(=O)Nc1ccccc1N1CCOCC1	Autofluor counter 18871
OCCN(Cc1ccccc1)Cc1ccccc1Cl	Autofluor counter 23592, BoNT-A LC inh2 inconclusive
Cc1ccc(C)c(OCc2nc3c(C)cccc3[nH]2)c1	none (no result: MazF activator, BoNT-F LC inh, Autofluor counter, Anthrax LF prot, BoNT-A LC inh2)
NC(=O)c1ccccc1OCC#CCNC(=O)c1ccc(OC(F)(F)F)cc1	none (no result: MazF activator, BoNT-F LC inh, Autofluor counter, Anthrax LF prot, BoNT-A LC inh2)
Nc1ccnn1C1CCNCC1	Autofluor counter 19137
CCOC(=O)C1CCCN(C(=O)c2cn(CC)c3ccc(S(=O)(=O)N4CCCC4)cc3c2=O)C1 (configuration not stated)	Autofluor counter 16154
CCC(CC)C(=O)NCCn1ncc2c(=O)n(Cc3ccccc3C)cnc21	none (no result: MazF activator, BoNT-F LC inh, Autofluor counter, Anthrax LF prot, BoNT-A LC inh2)
O=C(O)Cn1nc2ccccc2n1	Autofluor counter 22940, BoNT-A LC inh2 inconclusive
Cc1cc(C)n(CCNC(=O)C2(c3ccccc3)CCOCC2)n1	none (no result: MazF activator, BoNT-F LC inh, Autofluor counter, Anthrax LF prot, BoNT-A LC inh2)
CCn1c(SCc2nc(CC(=O)Nc3ccccc3OC)no2)nnc1-c1cccs1	Autofluor counter 22928
CCCc1cc(-n2ccnc2)n2c(nc3ccccc32)c1C#N	MazF activator 82
FC(F)(F)c1cccc(CN2CCN(c3ncccn3)CC2)c1	none
O=C1CC(c2ccccc2)CC(O)=C1C=NCCN1CCN(C(=O)Nc2ccccc2)CC1 (configuration not stated)	Autofluor counter 22422
O=C(OCc1cc(-c2ccccc2F)on1)c1cccs1	none (no result: MazF activator, BoNT-F LC inh, Autofluor counter, Anthrax LF prot, BoNT-A LC inh2)
Cc1ccc(N2CC(C(N)=O)CC2=O)cc1 (configuration not stated)	Autofluor counter 18778, BoNT-A LC inh2 inconclusive
CCOC(=O)/C=C/C(=O)Nc1sc2c(c1C(=O)OC)CCC2	none (no result: MazF activator, BoNT-F LC inh, Autofluor counter, Anthrax LF prot, BoNT-A LC inh2)
O=[N+]([O-])c1ccc(C[n+]2cccc3ccc4cccnc4c32)cc1	SSB-PriA inh 90
CC(C)NC(=O)c1sc2nc(-c3cccs3)cc(-c3cccs3)c2c1N	none (no result: BoNT-F LC inh, Autofluor counter, Anthrax LF prot, BoNT-A LC inh2)
CCn1c(COc2cccc(C)c2)nnc1SCC(=O)CC(=O)Nc1ccccc1OC	Autofluor counter inconclusive, Anthrax LF prot inconclusive
CCOC(=O)C1=NNC2(CC(=O)N(c3cc(C)cc(C)c3)C2=O)C1 (configuration not stated)	none
CCCCn1c(SCC(=O)Nc2cc(C)on2)nc2ccccc2c1=O	Autofluor counter 23871
NC(=O)c1cc2c3ccccc3ccn2c1-c1ccccc1	MazF activator 51
CCOC(=O)N1CCC(NC(=O)c2cccc(-n3ccc4ccccc43)c2)CC1	none (no result: MazF activator, BoNT-F LC inh, Autofluor counter, Anthrax LF prot, BoNT-A LC inh2)
O=C(Cn1cnc2ccccc21)N1Cc2cnc(N3CCOCC3)nc2C1	none (no result: MazF activator, BoNT-F LC inh, Autofluor counter, Anthrax LF prot, BoNT-A LC inh2)
O=C(CSCC(=O)N1CCN(c2ccccc2)CC1)Nc1nc(-c2ccc3c(c2)OCO3)cs1	none (no result: MazF activator, BoNT-F LC inh, Autofluor counter, Anthrax LF prot, BoNT-A LC inh2)
O=C(Nc1ccccc1-c1ccccc1)C1CCCN(c2ncccn2)C1 (configuration not stated)	Autofluor counter 16368
CC1(C)C(=O)OC(C(=O)c2ccccc2)C(C)(C)C1=O (configuration not stated)	Autofluor counter 21463
CC(C)(C)C(=O)Nc1nnc(CSCc2ccccc2F)s1	Autofluor counter 19760
Cn1c(C(C(=O)NCC2CCCO2)N(C(=O)Cn2nnc3ccccc32)C2CCCCC2)nc2ccccc21 (configuration not stated)	Autofluor counter 21506
CCOC(=O)C1CCN(CC(O)COc2ccc(C(=O)CC)cc2)CC1 (configuration not stated)	Autofluor counter 22284
CN(CC(=O)NCc1ccccc1Cl)S(=O)(=O)c1ccc2c(c1)n(C)c(=O)c(=O)n2C	none
CNC(=O)COC(=O)c1ccccc1Oc1ccccc1	Autofluor counter 16994
